# PNC inhibitor = perinucleolar compartment assembly inhibition. PC3M PTB-GFP, PNC prevalence imaging, 16 h; stronger effect = lower value. activity change (PNC), negative = inhibition, % at 10 µM. actives 3.1% (n = 140,000). AID 2417;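 active = readout at or below -70, meaning at least 70% loss of cells showing the perinucleolar compartment, a nuclear body marking cancer cells; inconclusive = readout between -30 and a set limit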;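 also: plate controls were DMSO wells for no effect and camptothecin positive control wells for full effect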
#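 Compounds are pinned in duplicate onto adhered PC3M cells stably expressing GFP-tagged PTB and incubated 16 h at 37 C. Cells are then fixed, nuclei stained with Hoechst, and PNC-positive cells counted.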
# HPGD block = blocks human HPGD enzyme activity. AID 894. purified HPGD, NADH fluorescence kinetic, PGE2 substrate. P15428. actives 4.3% (n = 150,000). Potency, µM, inactives show at the highest dose activity change, negative = inhibition, hits mostly inhibitors; also: potency is read from the fitted curve at half-maximal effect
#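 20 nM HPGD preincubated 15 min at room temperature with compound in 50 mM Tris-HCl pH 8, 0.01% Tween 20. Started with 1 mM NAD+ and 30 uM prostaglandin E2; NADH fluorescence (360/450 nm) read 5 times over 30-s intervals, last minus first.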
# Lamin A splicing = modulators of lamin A splicing; actives 0.01% (n = 200,000); HeLa LMNA splicing GFP/RFP minigene ratio, 48 h; Potency, µM (top dose mostly 46.1 µM), inactives show at the highest dose ratio change, negative = inhibition, actives largely listed as inhibitors; active = well fitted inhibition curve with a large enough effect in the signal ratio, with a control signal flat, not every such curve was filed as active; inconclusive = small, poorly fitted or top-dose-only effect, or effect the other way, or a change in a side signal; the % refers to the signal ratio; also: potency is read from the fitted curve at half-maximal effect
#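 S3 HeLa stable clones carrying a lamin A-EGFP splicing minigene plus DsRed2 were seeded at 600 cells/well in Opti-MEM with 2% FBS, pin-dosed and incubated 48 h at 37°C. Acumen cytometry (488 nm) gave the GFP/RFP total-intensity ratio.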
# ALOX12 inhib = 12-hLO (ALOX12) enzyme inhibition; P18054; actives 0.12% (n = 150,000); Potency, µM (top dose mostly 57.1 µM), for inactives: at the top dose activity change, negative = inhibition, hits mostly inhibitors; AID 1452; purified 12-hLO, xylenol orange hydroperoxide absorbance; active = well fitted inhibition curve with a large enough effect; inconclusive = small, poorly fitted or top-dose-only effect; also: potency is read from the fitted curve at half-maximal effect; nearly all actives have a fitted effect of over 55% in size
# Target sequence (P18054 whole entry, looked up): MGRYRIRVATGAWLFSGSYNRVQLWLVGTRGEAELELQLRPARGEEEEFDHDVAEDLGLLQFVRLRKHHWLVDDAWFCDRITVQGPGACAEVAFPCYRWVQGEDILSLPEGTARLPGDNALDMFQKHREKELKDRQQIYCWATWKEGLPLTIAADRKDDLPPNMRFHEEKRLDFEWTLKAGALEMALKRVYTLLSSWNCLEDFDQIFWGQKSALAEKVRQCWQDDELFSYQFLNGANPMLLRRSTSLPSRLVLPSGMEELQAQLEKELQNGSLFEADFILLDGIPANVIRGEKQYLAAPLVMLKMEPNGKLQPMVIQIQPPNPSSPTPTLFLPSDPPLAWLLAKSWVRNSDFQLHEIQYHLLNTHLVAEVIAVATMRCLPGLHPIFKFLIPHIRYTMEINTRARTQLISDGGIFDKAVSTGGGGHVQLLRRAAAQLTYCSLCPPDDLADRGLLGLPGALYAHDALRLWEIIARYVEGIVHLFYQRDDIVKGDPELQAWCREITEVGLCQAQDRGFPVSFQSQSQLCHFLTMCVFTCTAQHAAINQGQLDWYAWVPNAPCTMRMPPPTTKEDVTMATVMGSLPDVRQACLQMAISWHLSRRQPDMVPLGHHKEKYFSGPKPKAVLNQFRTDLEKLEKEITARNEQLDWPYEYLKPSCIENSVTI
#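 Purified human 12hLO (150 nM final) was preincubated with compounds for 15 min at room temperature in 25 mM Hepes pH 7.0, 0.01% Triton X-100, then reacted with 40 uM arachidonic acid for 30 min. Hydroperoxide was detected with ferrous iron/xylenol orange.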
# ALDH1A1 block = inhibitors of human aldehyde dehydrogenase 1A1 | Potency, µM (doses to about 75.3 µM), inactives show at the top dose activity, negative = inhibition, actives largely listed as inhibitors | Purified ALDH1A1, NADH fluorescence, propionaldehyde substrate | actives 7.3% (n = 220,000);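 also: potency is read from the fitted curve at half-maximal effect; plate controls were no enzyme wells and a reference inhibitor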
# The depositor's hits bear a star; ? = inconclusive; . = not tested or not shown; [ ] = dose if it differs, or a comment. Shown are actives, neighbours in structure and some others; about 10% of the full set was active somewhere. Unless noted, calls follow the shape of the dose curve; as a rule, active = well fitted inhibition curve with a large enough effect (not every such curve was filed as active); inconclusive = small, poorly fitted or top-dose-only effect, or another doubt; inactive = no such curve, though single readings can be large or run the other way. Unless noted, % is scaled to controls: 0 for no effect and ±100 for the full control effect.
SMILES,PNC inhibitor,HPGD block,Lamin A splicing,ALOX12 inhib,ALDH1A1 block
Cc1ccc(CCN2CC(C(=O)NCc3ccco3)CC2=O)cc1 (configuration not stated),?,-12.5%,10.0%,6.8%,28.2µM*
COC(=O)c1c(NC(=O)c2nn(C)cc2Cl)sc2c1CCCC2,-92.3*,?,-2.6%,2.2%,?
COc1ccccc1CNC(=O)CC1N=C2c3ccccc3N=C(SCC(=O)Nc3ccc(F)cc3)N2C1=O (configuration not stated),.,.,-22.4%[46 µM],.,.
CCCCC1=CC2=C(c3ccco3)C(=O)C(C)(OC(=O)c3ccc(OC)cc3)C(=O)C2=CN1Cc1ccc2c(c1)OCO2 (configuration not stated),.,-7.8%,?,-16.1%[11.4 µM],3.55µM*
COc1ccc2cnn(Cc3ccccc3)c(=O)c2c1OC,-26.6,.,-4.3%,-4.1%,3.55µM*
Brc1ccc(-c2nnc3n2CCCCC3)cc1,-27.7,7.08µM*,13.3%,-1.0%,12.6µM*
CCCC(CCC)=NNC(=O)CN(Cc1ccccc1)S(=O)(=O)c1ccccc1,0.0,-14.3%,-11.9%,-7.2%,8.91µM*
Cc1ccc(S(=O)(=O)N2CCN(S(=O)(=O)c3ccccc3)C2)cc1,-21.7,2.4%,-1.0%,-1.9%,-3.9%
CCN(c1ccccc1)S(=O)(=O)c1ccc(OC)c(NC(=O)CN(C)C)c1,.,.,-11.7%[46 µM],.,-10.0%
CNC(=O)CN(Cc1ccccc1)S(=O)(=O)c1ccccc1,-16.2,-3.4%,2.5%,0.2%,-21.7%
Cc1cc(Cl)cc(Cl)c1CNc1c([N+](=O)[O-])c(=O)oc2ccccc12,-20.7,?,7.3%,2.2%,10µM*
O=C(N/N=C/c1c(Cl)cccc1Cl)c1ccc(F)cc1,3.2,-2.9%,8.0%,-4.1%,11.0%
O=c1c(N2CCCCC2)csc2ccc(F)cc12,.,.,-1.2%[46 µM],.,.
COc1cc(OC)c(OC)cc1/C=N/Nc1nc2ccccc2[nH]1,.,.,.,.,8.9%
COc1cccc(C2C(C#N)=C(N)Oc3cc(C)[nH]c(=O)c32)c1OC (configuration not stated),?,-13.4%,11.3%,-5.5%,?
CC(C)C[C@@H](CC(=O)N[C@@H](CCC(=O)O)CC(=O)O)NC(=O)[C@@H]1CCCC[C@H]1NC(=O)C[C@H](CCCN)NC(=O)C[C@H](Cc1ccccc1)NC(=O)[C@@H]1CCCC[C@H]1N,.,-8.0%,.,-1.5%,5.4%
C/C=C/C=C/C=O,.,-8.1%,.,-5.1%,25.1µM*
O=C(O)[C@H]1NCCC[C@H]1C(=O)O,.,-12.9%,-13.6%,.,-3.7%
COc1ccc(-c2nnnn2-c2ccccc2OC)cc1,55.6,1.3%,-24.4%,-5.1%,7.94µM*
COc1ccc(CNC(=O)Cn2c(=O)ccc3cc(S(=O)(=O)N4CCCC4)ccc32)cc1,.,.,-8.7%[46 µM],.,.
Cc1cccc(-c2nnc3n2N=C(c2ccc(Br)cc2)CS3)c1,9.0,0.8%,-6.4%,0.4%,13.2%
Cn1c(C(=O)N2CCCC(C(=O)NCCCSC3CCCCC3)C2)cc2sccc21 (configuration not stated),?,-5.1%,?,?,1.26µM*
CC(=O)NCCNc1ncncc1-c1ccccc1C,.,.,6.0%,.,-5.5%
O=C(Nc1ccccc1)N(O)c1ccc(Cl)cc1,14.0,-27.6%,-1.2%,-7.8%,1µM*
O=C(Nc1ccc(O)c2c(=O)cc(-c3ccccc3Cl)oc12)c1ccc(Br)cc1,.,1.12µM*,.,-10.6%[0.00818 µM],-6.2%
SMILES,PNC inhibitor,HPGD block,Lamin A splicing,ALOX12 inhib,ALDH1A1 block
Cc1cccc(NC(=S)N2CCC(C(N)=O)(N3CCCCC3)CC2)c1C,.,.,4.1%[9.22 µM],.,3.7%
Clc1ccc(-c2nnc3n2CCCC3)cc1Cl,96.7,31.6µM*,0.3%,5.4%,-4.9%
O=C1c2ccccc2CN1CCSC(=S)N1CCOCC1,41.0,28.2µM*,-1.2%,-1.1%,?
COC(=O)c1sc(NC(C)=O)c(C(=O)OC)c1C,?,31.6µM*,-3.9%,-1.7%,?
COc1ccc2nc(C)cc(SCC(=O)N/N=C/c3ccc(O)cc3O)c2c1,9.6,-21.0%,?,-23.0%,25.1µM*
COc1cc(C(=O)ON=C2C=C(C)C(=O)C(C)=C2)cc(OC)c1OC,-16.0,-15.0%,?,-4.0%,-2.7%
NC(=O)c1ccc[n+](CC(=O)c2ccc(Br)cc2)c1,.,.,-7.0%[9.22 µM],.,9.0%
O=C(CN1C(=O)C2C3CCC(C3)C2C1=O)N1CCN(Cc2ccccc2)CC1 (configuration not stated),.,.,?,.,-4.8%
CC(C)(C)c1ccc(S(=O)(=O)N2CC(=O)Nc3ccccc32)cc1,-25.6,-14.4%,2.3%,0.6%,?
COC(=O)c1cc(NC(=O)Cn2c(=O)cnc3ccccc32)cc(C(=O)OC)c1,?,-18.6%,0.7%,4.7%,0.355µM*
CC(CC(=O)NCC1CCCO1)c1ccccc1 (configuration not stated),73.9,15.8µM*,2.6%,-4.0%,14.8%
CC(=O)[C@]1(O)CC[C@@H]2[C@H]3C[C@@H](C)C4=CC(=O)CC[C@@]4(C)C3[C@@H](O)C[C@]21C (some centres not stated),.,-18.2%,.,.,?
Nc1ncnc2c1ncn2[C@@H]1O[C@@H](C(=O)NC2CC2)[C@H](O)[C@@H]1O,.,.,.,-2.5%,.
Cc1cccc(-c2n[nH]c(=S)n2Cc2ccccc2)c1,53.1,?,1.6%,?,?
Cn1ccc2c(OCC(=O)Nc3ccc(OC(F)(F)F)cc3)cccc2c1=O,.,.,-2.1%[46 µM],.,.
NC(=O)C1CCN(C(=O)c2ccccc2NC(=O)c2nsc3ccccc23)CC1,.,.,5.9%[46 µM],.,.
CCNC(=S)N1CCN(C(c2ccccc2)c2ccccc2)CC1,-29.3,-13.3%,-8.7%,-6.4%,3.16µM*
Cc1nc(NS(=O)(=O)c2ccccc2)sc1NC(=O)OC(C)C,2.4,-18.3%,-3.8%,5.6%,?
CCOC(=O)C1CCN(C(=O)c2cc3cc(Br)ccc3oc2=O)CC1,.,.,?,.,-1.0%
Nc1nc(CC(=O)O)cs1,.,-5.6%,.,2.2%,-13.5%
O=C(Nc1ccc(F)cc1)NC1CCN(Cc2nnnn2Cc2ccco2)CC1,33.1,1.6%,-6.2%,-3.4%,17.8µM*
COC(=O)CCN(C1CCCCC1)S(=O)(=O)c1ccc(S(=O)(=O)N2CCCCC2)cc1,-27.7,-15.0%,-1.1%,-9.1%,1.78µM*
COc1ccccc1/C=N/n1cnnc1,?,?,0.8%,5.1%,?
Cc1ccc(NC(=O)Nc2cn(CC(C)C)c(=O)c3ccccc23)cc1N(C)C,.,.,-9.1%[46 µM],.,.
CCOC(=O)c1ccc(N2NC(=O)/C(=C/c3ccc(OC(=O)c4ccco4)c(OC)c3)C2=O)cc1,?,12.6µM*,?,6.0%,?
COc1ccc(CN2CCS(=O)(=O)CC2)cc1OC,.,.,.,.,-14.3%

# From PubChem BioAssay
